PINK1 modulator = A Quantitative High throughput Screen to Identify Chemical Modulators of PINK1 Expression | Potency, µM (doses to about 76.6 µM), inactives show top-dose activation (PINK1 increase), actives largely listed as activators | PINK1 immunofluorescence, high-content cytometry, 24 h | actives 0.2% (n = 410,000); active = well fitted activation curve with a large enough effect; inconclusive = small, poorly fitted or top-dose-only effect; cell line not stated here; also: potency is read from the fitted curve at half-maximal effect; % of control where 0% means no effect; nearly all actives have a fitted effect of over 65% in size
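Compound titrations (5 concentrations, 24 h) on a stable cell line; DMSO and CCCP controls. Endpoint: fixed-cell PINK1 immunofluorescence with mitochondrial, cell and nuclear markers, scanned by microplate cytometer.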
PKM2 act = qHTS Assay for Activators of Human Muscle isoform 2 Pyruvate Kinase; Pyruvate kinase PKM (Homo sapiens), P14618; purified PKM2, Kinase-Glo ATP luminescence, activation; response scale: 0% is enzyme alone, no compound; Potency, µM (series often up to 57.5 µM), for the others: top-dose activation, usual class: activators; actives 0.34% (n = 260,000); AID 1631, 2009; also: potency is read from the fitted curve at half-maximal effect; % is scaled to controls: 0 for no effect and ±100 for the full control effect; nearly all actives have a fitted effect of over 55% in size
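hPK-M2, >95% pure; 0.1 mM ADP / 0.5 mM PEP final; imidazole pH7.2 buffer w/ 7 mM MgCl2, 50 mM KCl; 1 h RT; Kinase-Glo lum. Intermediate enzyme activity for dual inhibitor/activator qHTS.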
Chronic BCR inh = qHTS Assay to Find Inhibitors of Chronic Active B-Cell Receptor Signaling; ABC-DLBCL IkBa-CBG/CBR reporter, luminescence ratio, 4 h; Potency, µM (doses to about 46.1 µM), inactives show at the highest dose activity change, negative = inhibition, usual class: inhibitors; actives 0.05% (n = 340,000); active = well fitted inhibition curve with a large enough effect in the signal ratio, with a control signal flat, not every such curve was filed as active; inconclusive = small, poorly fitted or top-dose-only effect, or effect the other way, or a change in a side signal; the % refers to the signal ratio;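 also: potency is read from the fitted curve at half-maximal effect; plate controls were basal doxycycline-induced cells for no effect and cells given 10 µM MG132 for full effect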
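TMD8 human ABC-DLBCL cells with doxycycline-inducible IκBα–green luciferase fusion and unfused red luciferase, in 0.5% FBS medium; compounds up to 46 uM, 4 h at 37C. Green/red luminescence ratio, filter-overlap corrected, fitted to concentration-response curves.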
B2AR arrestin = qHTS assay of beta-arrestin-biased ligands of beta2-adrenergic receptor | actives 0.02% (n = 330,000) | beta-arrestin recruitment to beta2AR, cell-based reporter | Beta-2 adrenergic receptor (Homo sapiens), P07550 | Potency, µM (titrated, usually from 46.1 µM), without a hit: top-dose activation, most hits filed as activators;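 also: potency is read from the fitted curve at half-maximal effect; 0% = DMSO controls and full agonism = EC100 isoproterenol or metaproterenol; nearly all actives have a fitted effect of over 65% in size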
Target sequence (P07550 whole entry, looked up): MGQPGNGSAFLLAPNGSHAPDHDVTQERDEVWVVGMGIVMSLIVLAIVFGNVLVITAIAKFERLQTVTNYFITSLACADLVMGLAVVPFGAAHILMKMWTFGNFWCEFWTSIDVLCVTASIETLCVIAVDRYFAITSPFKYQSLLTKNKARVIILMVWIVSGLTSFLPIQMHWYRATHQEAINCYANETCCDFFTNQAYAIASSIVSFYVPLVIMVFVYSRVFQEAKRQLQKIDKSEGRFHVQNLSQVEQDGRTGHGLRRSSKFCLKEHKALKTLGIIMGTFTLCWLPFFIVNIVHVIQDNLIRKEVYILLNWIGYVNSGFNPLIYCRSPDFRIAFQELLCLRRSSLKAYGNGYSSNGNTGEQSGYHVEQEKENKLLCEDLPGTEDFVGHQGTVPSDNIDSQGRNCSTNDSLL
miR-21 act = qHTS Assay for Modulators of miRNAs and/orActivators of miR-21. HeLa miR-21 FLuc reporter, luciferase, 48 h. 340,000 tested, under 10 active. AID 2288, 2010. Potency, µM (highest dose often 38.3 µM), inactives show top-dose activity change, positive = activation, hits mostly activators;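 also: % of control where 0% means no effect; miR-21 action dims this reporter so a rising signal means less miR-21 action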
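Using DMEM plus 10% FBS, HeLa miR-21-FLuc cells are incubated with test compounds (final up to about 40uM) for 48 hours; firefly luciferase signal is then imaged following reagent-mediated lysis.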
Pin1 inhibitor = qHTS Assay to Find Inhibitors of Pin1; Peptidyl-prolyl cis-trans isomerase NIMA-interacting 1 (Homo sapiens), Q13526; Potency, µM (doses to about 115 µM), without a hit: top-dose activity, negative = inhibition, actives largely listed as inhibitors; actives 0.009% (n = 390,000); Pin1 FP peptide displacement, HiFluor488, 10 min; active = well fitted inhibition curve with a large enough effect in the polarisation, with a control signal flat, not every such curve was filed as active; inconclusive = small, poorly fitted or top-dose-only effect, or effect the other way, or a change in a side signal; inactive = no such curve, though single readings can be large or run the other way; the % refers to the polarisation; also: potency is read from the fitted curve at half-maximal effect; % is scaled to controls: 0 for no effect and ±100 for the full control effect
An asterisk follows results filed as active; ? = inconclusive; nt = not tested or not shown; [ ] = another dose, or the depositor's remark. A selection: hits, their analogues and other compounds. The true share with any hit is near 0.46%. Unless noted, calls follow the shape of the dose curve; as a rule, active = well fitted curve in the direction sought with a large enough effect; inconclusive = small, poorly fitted or top-dose-only effect, or another doubt; inactive = no such curve, though single readings can be large; an effect the other way counts as inactive or inconclusive.

SMILES	PINK1 modulator	PKM2 act	Chronic BCR inh	B2AR arrestin	miR-21 act	Pin1 inhibitor
O=C(COc1ccc(S(=O)(=O)N2CCOCC2)cc1Cl)NCc1ccco1	-3%	19%	2%	0%	9%	9%
Cc1ccc(NC(=O)c2ccc(Cl)c(N3C(=O)C=CC3=O)c2)cc1	-2%	20µM*	?	0%	16%	27%
Cc1occc1C(=O)Nc1cccc(-c2nc(CNC(=O)c3ccc4ccccc4n3)c(C)o2)c1	1%	nt	nt	nt	nt	nt
Cn1c2ccccc2c2nnc(SCC(=O)NC3CCCC3)nc21	2%	nt	2%	0%	-6%	-6%
N#Cc1nc(Nc2cc(F)cc(F)c2)c2ncn(CCO)c2n1	nt	nt	nt	nt	nt	14%
CNc1cc([N+](=O)[O-])ccc1N/C=C/C(=O)c1cccs1	8%	9%	-14%	0%	-58%	12%
COc1ccc(-c2cc(CCCC(=O)NCCc3ccccc3)no2)cc1	0%	-1%	19%	0%	-26%	-1%
Cc1oc(-c2ccccc2NC(=O)C2CCC2)nc1CNC(=O)c1c(F)ccc(F)c1F	0%	nt	nt	nt	nt	nt
CCCCn1c(SCC(=O)Nc2cc(C)on2)nc2c1c(=O)n(C)c(=O)n2C	2%[38.3 µM]	20µM*	-7%	1%	3%	-5%
COc1ccc(OC)c(-c2nc(C(N)=O)c3[nH]c(=O)n(-c4ccc(F)cc4)c3n2)c1	3%	-1%	0%	0%	-10%	6%
CC1=CC(=C(c2ccc(N)cc2)c2ccc(N)cc2)C=CC1=N	16µM*	nt	nt	nt	nt	nt
Cc1ccc(-n2c(=O)[nH]c3c(C(N)=O)nc(-c4ccc(C)o4)nc32)cc1	15%	14µM*	2%	0%	-11%	16%
CCOC(=O)c1ccc(NC(=S)NNC(C)(C)C)cc1	2%	1%	?	22µM*	-48%	1%
COc1ccc(CNC(=O)C(c2ccc(C)o2)N(Cc2cccs2)C(=O)Cc2cccs2)cc1 (configuration not stated)	-2%	10µM*	?	8%	1%[7.66 µM]	61%
Cc1nn2c(NCc3ccccn3)cc(C(C)(C)C)nc2c1-c1ccccc1	18µM*	-4%	-3%	0%	1%	10%
Cc1ccc2[nH]c(-c3ccccc3)cc(=O)c2c1	9%	3%	5.6µM*	0%	-1%	-5%
O=C1S/C(=C\c2ccc(N3CCOCC3)o2)C(=O)N1Cc1ccc(F)cc1	?	2µM*	3%	-1%	0%	?
COc1ccc(-c2nc(NC(=O)c3[nH]c(C)c(C(C)=O)c3C)sc2C)cc1	2%	7.9µM*	-1%	0%	-3%	19%
CCN(CC)S(=O)(=O)c1ccc(C)c(NC(=O)CNc2cccc(S(=O)(=O)N3CCOCC3)c2)c1	7%	nt	0%	-1%	nt	1%
COc1cc(C(=O)Nc2nccs2)ccc1OCc1c(C)noc1C	11µM*	-3%	?	0%	0%	2%
O=C(NC(NNc1ccc([N+](=O)[O-])cc1)(C(F)(F)F)C(F)(F)F)c1ccc(F)cc1	45µM*	?	?	0%	29%	14%
O=C(c1n[nH]c2c1CCCC2)N1CCOc2ccc(C(O)C3CCCCC3)cc2C1 (configuration not stated)	2%	nt	nt	nt	nt	nt
Cc1ccsc1CNc1ncnc2ccc(-c3ccc4c(c3)OCO4)cc12	nt	nt	nt	nt	nt	25%
Cc1cc(NC(=O)CSc2nc3c(c(=O)n(C)c(=O)n3C)n2C(C)C)no1	-2%[38.3 µM]	28µM*	-2%	0%	-1%	-1%
C=CCc1ccccc1OCc1nc2ccc(C)cc2[nH]1	40µM*	nt	nt	nt	19%	2%

Screens deposited in PubChem by National Center for Advancing Translational Sciences (NCATS).
